A number with no mark means an inactive call.

This test deals with E18 rat cortical neuron-glia co-culture. In words: myelination (MBP fiber length per Olig2+ nucleus), % of 1 µM DAPT response (DMSO = 0) (% of DAPT); higher = more myelination, active = 50 or more. The settings on record: 1 µM; treatment time: 8 days (DIV5-DIV13). In outline:
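The myelination value was the continuous straight MBP fiber length per Olig2+ nucleus, scaled between 0.1 % DMSO (0) and a 1 µM positive control (100). It was measured in primary E18 rat cortical co-cultures treated with library compounds at 1 or 5 µM in myelination medium from DIV5 through DIV13. Cells were fixed in 4 % paraformaldehyde and stained for MBP, Olig2 and DAPI, and four 10X fields per well were imaged in duplicate wells.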
As for `c1cnc(N2CCN(Cc3ccc4c(c3)OCO4)CC2)nc1` [Piribedil], the myelination was -24.5.
In the case of `CC(=O)[C@H]1CC[C@H]2[C@@H]3C[C@H](C)C4=CC(=O)CC[C@]4(C)[C@H]3[C@@H](O)C[C@]12C` [Medrysone] it was 5.47; in that of `CN(C)CCCN1c2ccccc2CCc2ccc(Cl)cc21` [Clomipramine], -10.8.
The value for `CCCc1nc(C(C)(C)O)c(C(=O)O)n1Cc1ccc(-c2ccccc2-c2nnn[nH]2)cc1` [Olmesartan] was -32.2.
The value for `Nc1nc(N)nc(-c2cc(Cl)ccc2Cl)n1` [Irsogladine] was -14.2.
Turning to `CC(C)OC(=O)CCC/C=C\C[C@@H]1[C@@H](CC[C@@H](O)CCc2ccccc2)[C@H](O)C[C@@H]1O` [Latanoprost], the myelination is -8.13.
In the case of `CC1CNc2c(cccc2S(=O)(=O)N[C@@H](CCCNC(=N)N)C(=O)N2CC[C@@H](C)C[C@@H]2C(=O)O)C1` (stereo partly drawn) [Argatroban] it was -43.9; in that of `COc1c(N2CCNC(C)C2)c(F)cc2c(=O)c(C(=O)O)cn(C3CC3)c12` (stereo not drawn) [Gatifloxacin], -17.
As for `O=C1N(c2ccccc2)c2ccccc2C1(Cc1ccncc1)Cc1ccncc1` [Linopirdine], the myelination is -4.06.
The value for `COc1ccccc1N1CCN(CCCNc2cc(=O)n(C)c(=O)n2C)CC1` [Urapidil] was -28.5; that for `CN1C2CCCC1CC(NC(=O)c1nn(C)c3ccccc13)C2` (stereo not drawn) [Granisetron] was -10.7.
In the case of `Cc1ccc(-c2cc(C(F)(F)F)nn2-c2ccc(S(N)(=O)=O)cc2)cc1` [Celecoxib] it was -5.22; in that of `CCc1cccc2c3c([nH]c12)C(CC)(CC(=O)O)OCC3` (stereo not drawn) [Etodolac], -10.5.
Consider `NS(=O)(=O)c1cc(C2(O)NC(=O)c3ccccc32)ccc1Cl` (stereo not drawn) [Chlorthalidone], for which the myelination is 18.9.
On to `Nc1cc(N2CCCCC2)nc(N)[n+]1[O-]` [Minoxidil], for which the myelination is -26.1.
Take `COc1ccc2[nH]c([S@@+]([O-])Cc3ncc(C)c(OC)c3C)nc2c1` [Esomeprazole]: the myelination is -10.5.
In the case of `Cn1c(NCCN(CCO)CCCc2ccc([N+](=O)[O-])cc2)cc(=O)n(C)c1=O` [Nifekalant] it was -9.01; in that of `CCCOc1ccc(C(=O)OCCN(CC)CC)cc1N` [Proxymetacaine], 13.3; in that of `COCCCOc1ccnc(C[S+]([O-])c2nc3ccccc3[nH]2)c1C` (stereo not drawn) [Rabeprazole], -11.1.
The value for `OC(CCN1CCCCC1)(c1ccccc1)C1CCCCC1` (stereo not drawn) [Trihexyphenidyl] was -12.2.
As to `CCN(CC)CCNC(=O)c1cc(Cl)c(N)cc1OC` [Metoclopramide], the myelination is -6.65.
In the case of `COc1cc(N)c(Cl)cc1C(=O)NC1CCN(CCCOc2ccc(F)cc2)CC1OC` (stereo not drawn) [Cisapride] it was -1.62; in that of `CC1(C)O[C@@H]2[C@@H](CO[C@@]3(COS(N)(=O)=O)OC(C)(C)O[C@@H]23)O1` [Topiramate], -20.2.
Regarding `CC(C)Cc1ccc(C(C)C(=O)O)cc1` (stereo not drawn) [Ibuprofen], the myelination was -7.57.
The value for `COC(=O)[C@H](c1ccccc1Cl)N1CCc2sccc2C1` [Clopidogrel] was -6.76; that for `COC1=CC(=O)C[C@@H](C)[C@]12Oc1c(Cl)c(OC)cc(OC)c1C2=O` [Griseofulvin] was -17.8.
In the case of `O=C(O)c1cc(/N=N/c2ccc(S(=O)(=O)Nc3ccccn3)cc2)ccc1O` [Sulfasalazine] it was -11.7; in that of `Cc1nccn1CC1CCc2c(c3ccccc3n2C)C1=O` (stereo not drawn) [Ondansetron], -25.6; in that of `CCN(CC)CCNC(=O)c1ccc(N)cc1` [Procainamide], -8.23.
Consider `Nc1nc(Cl)nc2c1ncn2[C@@H]1O[C@H](CO)[C@@H](O)[C@H]1O` [2-Chloroadenosine], for which the myelination was -12.4.
Turning to `COC(=O)C1=C(C)NC(C)=C(C(=O)OC(C)C)C1c1cccc2nonc12` (stereo not drawn) [Isradipine], the myelination is -16.2.
For `O=C(CCCN1CC=C(n2c(=O)[nH]c3ccccc32)CC1)c1ccc(F)cc1` [Droperidol], the myelination was -4.1.
In the case of `CO[C@H]1/C=C/O[C@@]2(C)Oc3c(C)c(O)c4c(O)c(c(/C=N/N5CCN(C6CCCC6)CC5)c(O)c4c3C2=O)NC(=O)/C(C)=C\C=C\[C@H](C)[C@H](O)[C@@H](C)[C@@H](O)[C@@H](C)[C@H](OC(C)=O)[C@@H]1C` [Rifapentine] it was 2.99.

Values taken from the supplement of paper PMC4840960.
